From PubChem BioAssay (Tox21) come the findings set out here.

Where “and” joins values, the source holds several entries; their conditions need not be identical. Equal entries are not always repeated. Inconclusive results are not listed. Where a structure was tested more than once in an assay, its records may differ in their call. Calls of active or inactive are those of the source. Calls come from the whole dose curve; as a rule, active = well fitted curve in the direction sought with a large enough effect in the repeat runs; inconclusive = weak or mixed curves; inactive = no such curve, though single readings can be large; an effect the other way counts as inactive or inconclusive.

Assay [1] in a line: A CellTox Green Cytotoxicity Assay to monitor cytotoxicity in HEK293 cells - 32 hour (AID 1224881). Note: nearly all actives have a fitted effect of over 40% in size. Note: potency is the fitted concentration of half-maximal effect. In a few lines: (§1)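 Each value comes from one timepoint of a single continuous run in which HEK293 cells with CellTox Green were exposed to compound for up to 40 h at 37 C, dye fluorescence rising with cell death.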
Assay [2] can be described thus: A CellTox Green Cytotoxicity Assay to monitor cytotoxicity in HepG2 cells - 0 hour (AID 1224882). Note: nearly all actives have a fitted effect of over 35% in size. In a few lines: (§2)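 Continuous culture of HepG2 cells with a membrane-impermeant DNA dye; rising fluorescence marks dead cells. Compound exposure lasted up to 40 h at 37 C, with reads every 8 h from 0 h.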
A short description of assay [3]: A CellTox Green Cytotoxicity Assay to monitor cytotoxicity in HepG2 cells - 32 hour (AID 1224883). Note: nearly all actives have a fitted effect of over 50% in size. Note: potency is the fitted concentration of half-maximal effect. In a few lines: as §2
Assay [4] is described as follows: A CellTox Green Cytotoxicity Assay to monitor cytotoxicity in HEK293 cells - 8 hour (AID 1224884). Note: nearly all actives have a fitted effect of over 35% in size. Note: potency is the fitted concentration of half-maximal effect. In a few lines:
as §1

Assay [5] is described as follows: qHTS RealTime-Glo MT Cell Viability Assay in HepG2 cells - 16 hour (AID 1224885). Note: nearly all actives have a fitted effect of over 50% in size. Note: potency is the fitted concentration of half-maximal effect. The essentials:
(§3)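 Cells + NanoLuc/prosubstrate dispensed (600 cells/well) → 5 h at 37 C/5% CO2 → compounds in DMSO transferred → 40 h incubation at 37 C, luminescence read at 0, 8, 16, 24, 32, 40 h.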
On the technique in general: Quantitative high-throughput screening tests each substance at several concentrations.

Assay [6] is described as follows: qHTS RealTime-Glo MT Cell Viability Assay in HEK293 cells - 24 hour (AID 1224886). Note: nearly all actives have a fitted effect of over 50% in size. Note: potency is the fitted concentration of half-maximal effect. The essentials:
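Tox21 10K qHTS, HEK293, 600 cells/well, RealTime-Glo reagent co-dispensed with cells; 5 h preincubation, compound by pintool, 37 C, luminescence at 0–40 h.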

Assay [7] in a line: qHTS RealTime-Glo MT Cell Viability Assay in HEK293 cells - 8 hour (AID 1224887). Note: nearly all actives have a fitted effect of over 50% in size. Note: potency is the fitted concentration of half-maximal effect. In a few lines: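 qHTS format; HEK293 cells with NanoLuc/prosubstrate reagent, 37 C/5% CO2 for 5 h pre-dosing; compounds 23 nL in DMSO; luminescence at each time point reflects viable cells.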
The nature of assay [8]: A CellTox Green Cytotoxicity Assay to monitor cytotoxicity in HEK293 cells - 16 hour (AID 1224888). Note: nearly all actives have a fitted effect of over 35% in size. Note: potency is the fitted concentration of half-maximal effect. The essentials: as §1
Assay [9] can be described thus: qHTS RealTime-Glo MT Cell Viability Assay in HepG2 cells - 0 hour (AID 1224889). Note: nearly all actives have a fitted effect of over 50% in size. In a few lines: as §3
Assay [10] can be described thus: A CellTox Green Cytotoxicity Assay to monitor cytotoxicity in HepG2 cells - 8 hour (AID 1224890). Note: nearly all actives have a fitted effect of over 45% in size. Note: potency is the fitted concentration of half-maximal effect. The essentials: as §2

`O=C(O)[C@H](O)[C@@H](O)C(=O)O`: the Potency result in [1], in assay [2], in assay [3], in assay [4], in [5] and in [6] was “inactive” in each case. In addition, the Potency entry in assay [7], in [8], in assay [9] and in [10] was “inactive” throughout.
Turning to `CCN(CC)Cc1nccn1-c1ccc([N+](=O)[O-])cc1C(=O)c1ccccc1Cl`, the Potency result in assay [1], in assay [2], in [3], in [4], in [5] and in assay [6] was “inactive” each time. Further, the Potency entry in assay [7], in [8], in assay [9] and in [10] was “inactive” throughout.
In the case of `Oc1ccc(Cl)c(Cl)c1`, the Potency entry in [1], in assay [2], in [3], in assay [4], in assay [5] and in assay [6] was “inactive” each time. The Potency result in assay [7], in [8], in assay [9] and in assay [10] was “inactive” throughout.
On to `C=CC(=O)[O][Sn]([CH2]CCC)([CH2]CCC)[CH2]CCC`, for which the Potency was 3.47 µM (active) in assay [1]; 692 nM (active) in assay [3]; 21.9 µM (active) in [4]; 549 nM (active) in assay [5]; 436 nM (active) in [6]; 871 nM (active) in [7]. The Potency in assay [8] was 24.5 µM (active); in [10] it was 977 nM (active). Besides, the Potency entry in [2] and in [9] was “inactive” each time.
Consider `CCNc1nc(NC(C)C(C)C)nc(SC)n1` (centres undefined), for which the Potency entry in assay [1], in assay [2], in assay [3], in assay [4], in assay [5] and in assay [6] was “inactive” in each case. Besides, the Potency result in assay [7], in assay [8], in assay [9] and in [10] was “inactive” each time.
As for `CCN(CC)CCN1C(=O)CN=C(c2ccccc2F)c2cc(Cl)ccc21`, the Potency result in [1], in assay [2], in [3], in assay [4], in [5] and in assay [6] was “inactive” each time. In addition, the Potency result in assay [7], in assay [8], in assay [9] and in assay [10] was “inactive” throughout.
For the molecule `CC(Cc1ccc2c(c1)OCO2)NO` (centres undefined), the Potency result in [1], in [2], in [3], in assay [4], in assay [5] and in assay [6] was “inactive” each time. Besides, the Potency entry in assay [7], in assay [8], in [9] and in [10] was “inactive” in each case.
Turning to `C=CC(=C)C`, the Potency result in assay [1], in assay [2], in [3], in assay [4], in assay [5] and in assay [6] was “inactive” in each case. For the same molecule, the Potency result in [7], in assay [8], in assay [9] and in [10] was “inactive” each time.
With `[Cl-].[Cl-].[Cl-].[Yb+3]`, the Potency result in assay [1], in assay [2], in assay [3], in assay [4], in assay [5] and in [6] was “inactive” in each case. The Potency entry in assay [7], in assay [8], in assay [9] and in assay [10] was “inactive” each time.
As to `O=c1c2ccccc2c(=O)c2c1cc(Cl)c1[nH]c3c([nH]c12)c(Cl)cc1c(=O)c2ccccc2c(=O)c13`, the Potency result in assay [1], in assay [2], in assay [3], in assay [4], in assay [5] and in [6] was “inactive” in each case. The Potency result in [7], in [8], in [9] and in assay [10] was “inactive” in each case.
Turning to `CCn1cc[n+](C)c1` (tested in a mixture with another compound), the Potency entry in [1], in assay [2], in assay [3], in assay [4], in [5] and in assay [6] was “inactive” in each case. Moreover, the Potency result in assay [7], in [8], in assay [9] and in [10] was “inactive” in each case.
`CCCCCON=O`: the Potency result in assay [1], in assay [2], in assay [3], in assay [4], in assay [5] and in [6] was “inactive” each time. Also, the Potency result in assay [7], in assay [8], in assay [9] and in assay [10] was “inactive” each time.
As to `CCN(CC)C(=S)S`, the Potency was 17.5 µM (active) and 4.87 µM (active) and 11 µM (active) in [1]; “inactive and 6.88 µM (active) and 21.9 µM (active)” in assay [3]; 4.87 µM (active) and 12.3 µM (active) in assay [6]. For the same molecule, the Potency entry in [2], in assay [4], in assay [5], in [7], in assay [8] and in [9] was “inactive” each time. Besides, the Potency entry in [10] was “inactive”.
`ClC1(Cl)C2(Cl)C3(Cl)C4(Cl)C(Cl)(Cl)C5(Cl)C3(Cl)C1(Cl)C5(Cl)C24Cl` (centres undefined): the Potency result in [1], in [2], in assay [3], in assay [4], in assay [5] and in [6] was “inactive” each time. The Potency result in [7], in [8], in [9] and in assay [10] was “inactive” throughout.
On to `CCOC(=O)Cc1ccccc1`, for which the Potency result in assay [1], in assay [2], in [3], in assay [4], in assay [5] and in assay [6] was “inactive” each time. In addition, the Potency result in assay [7], in [8], in assay [9] and in [10] was “inactive” in each case.
For `CCCCON=O`, the Potency entry in [1], in assay [2], in assay [3], in [4], in assay [5] and in assay [6] was “inactive” throughout. Further, the Potency result in [7], in assay [8], in assay [9] and in [10] was “inactive” throughout.
With `CCOP(=O)(Sc1ccccc1)Sc1ccccc1`, the Potency result in [1], in [2], in assay [3], in [4], in assay [5] and in [6] was “inactive” in each case. The Potency entry in assay [7], in assay [8], in assay [9] and in [10] was “inactive” in each case.
Regarding `[Cl-].[Cl-].[Sn+2]`, the Potency entry in [1], in assay [2], in [3], in assay [4], in [5] and in assay [6] was “inactive” in each case. Further, the Potency result in assay [7], in [8], in assay [9] and in assay [10] was “inactive” in each case.
In the case of `COCCC#N`, the Potency entry in assay [1], in assay [2], in [3], in assay [4], in assay [5] and in [6] was “inactive” each time. For the same molecule, the Potency result in assay [7], in [8], in assay [9] and in assay [10] was “inactive” throughout.
As to `CN(C)C(=S)SSC(=S)N(C)C`, the Potency in [1] is 4.83 µM (active) and 1.23 µM (active) and 213 nM (active); in [3] it was 309 nM (active) and 134 nM (active); in assay [4] it was 49 µM (active) and inactive; in assay [5], 48.3 µM (active) and 1.74 µM (active) and 2.68 µM (active); in assay [6], 272 nM (active) and 195 nM (active) and 21.3 µM (active); in [7], 43 µM (active) and 27.5 µM (active). Further, the Potency in [8] was 43 µM (active) and 38.9 µM (active). Besides, the Potency result in assay [2] and in [9] was “inactive” each time.
With `CC(Cc1ccc(OCC(=O)O)cc1)NCC(O)c1csc(C(F)(F)F)n1` (centres undefined), the Potency result in assay [1], in assay [2], in assay [3], in assay [4], in assay [5] and in [6] was “inactive” each time. Also, the Potency result in [7], in [8], in [9] and in assay [10] was “inactive” in each case.
As to `CC(Cc1ccc(O)cc1)NCC(O)c1cc(O)cc(O)c1` (centres undefined), the Potency entry in [1], in assay [2], in assay [3], in [4], in assay [5] and in assay [6] was “inactive” each time. For the same molecule, the Potency entry in assay [7], in assay [8], in assay [9] and in assay [10] was “inactive” each time.
